HP1b chromo inh = HP1-beta chromodomain-methylated histone interaction inhibition; AlphaScreen HP1-beta / biotin-H3K9me3 peptide binding; P83916; AID 540317; Potency, µM (doses to about 114 µM), without a hit: at the highest dose activity change, negative = inhibition, hits mostly inhibitors; 390,000 tested, 0.56% active; further: nearly all actives have a fitted effect of over 70% in size
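HP1-beta protein (50 nM final) preincubated 30 min at room temperature with biotinylated H3(1-18)K9me3 peptide (50 nM) in PBS pH 7.4, 0.01% Tween-20, then compound added for 30 min. AlphaScreen streptavidin donor/nickel chelate acceptor beads (10 ug/mL final), 30 min dark, luminescence read.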
BAZ2B block = blocks human BAZ2B; Q9UIF8; AlphaScreen BAZ2B-H3K14Ac peptide displacement; Potency, µM (highest dose often 114 µM), without a hit: at the highest dose activity change, negative = inhibition, actives largely listed as inhibitors; 360,000 tested, 4.4% active; further: on the % scale 0 is the no-effect control and ±100 the full control effect; nearly all actives have a fitted effect of over 60% in size
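AlphaScreen luminescence quantifies BAZ2B engagement of H3K14Ac peptide; the protein and biotinylated peptide are both at 50 nM final, buffer PBS pH 7.4 with 0.01% Tween-20, all steps at room temperature.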
GLS inhibitor = blocks human kidney-isoform glutaminase activity | Potency, µM (doses to about 45.5 µM), for inactives: at the highest dose activity change, negative = inhibition, usual class: inhibitors | O94925 | 410,000 tested, 0.21% active | AID 624170 | GLS enzymatic activity, qHTS titration; further: on the % scale 0 is the no-effect control and ±100 the full control effect
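Compounds were pin-transferred onto hKGA, after which L-glutamine (1 mM solution) and a detection mix of glutamate oxidase, HRP and Amplex Red were added. Initial and 30 min RT fluorescence reads were collected.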
G9a inh = blocks human histone lysine methyltransferase G9a | 350,000 tested, 8.8% active | AID 504332 | G9a H3K9 monomethylation, AlphaScreen, 2 h | Potency, µM (highest dose often 102 µM), for the others: at the top dose activity, negative = inhibition, actives largely listed as inhibitors; further: on the % scale 0 is the no-effect control and ±100 the full control effect; nearly all actives have a fitted effect of over 75% in size
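AlphaScreen detection with an anti-monomethyl H3K9 antibody quantified product after a 2 h room-temperature reaction containing 500 nM biotinylated H3K9 peptide, 20 µM SAM and 20 nM enzyme, which had been preincubated 15 min with compound.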
JMJD2A Tudor inh = blocks the human JMJD2A Tudor domain; O75164; Potency, µM (series often up to 114 µM), for inactives: top-dose activity change, negative = inhibition, usual class: inhibitors; AlphaScreen JMJD2A-Tudor / H3K4me3 peptide binding; AID 504339; 390,000 tested, 4.4% active; further: on the % scale 0 is the no-effect control and ±100 the full control effect; nearly all actives have a fitted effect of over 50% in size
* marks the source's active call; other numbers are inactive results; ? = inconclusive; . = no result shown; [ ] = remark or other dose. Compounds with a hit are over-represented: about 10% of the library has one in this group of screens. The call rests on the fitted dose curve; in most records, active means well fitted curve in the direction sought with a large enough effect; inconclusive means small, poorly fitted or top-dose-only effect, or another doubt; inactive means no such curve, though single readings can be large; an effect the other way counts as inactive or inconclusive. Potency means the concentration at half of the fitted maximal effect.

SMILES | HP1b chromo inh | BAZ2B block | GLS inhibitor | G9a inh | JMJD2A Tudor inh
CC(=O)Nn1cc2c(c1-c1ccccc1)c(=O)n(C)c(=O)n2C | 6.0% | 7.1% | -6.9% | ? | -17.8%
COC(=O)c1c(C(=O)OC)c(-c2ccc(Br)cc2)n2c1CS(=O)C2 (stereo unspecified) | 12.0% | 13.0% | 7.2% | 4.6%[2.33 µM] | -5.1%
c1ccc(-c2ccccc2OCCCCn2ccnc2)cc1 | 39.8µM* | 50.1µM* | 7.5% | . | 20µM*
Clc1ccccc1CSc1nnc(-c2ccccn2)n1Cc1ccco1 | -0.5% | 56.2µM* | 3.2% | ? | 56.2µM*
S=c1[nH]nc(CSCc2ccccc2Cl)n1-c1ccccc1 | 17.5% | -4.3% | . | . | 10.5%
Cc1ccc(S(=O)(=O)N2CCCN(C(C)c3nc4ccccc4c(=O)[nH]3)CC2)cc1 (stereo unspecified) | 30.2% | -32.4% | -0.2% | -4.4%[12.7 µM] | -9.8%
COc1cccc(OCCOCCOc2ccc(C)cc2[N+](=O)[O-])c1 | 142.8% | 31.1% | 0.5% | 15.2%[59 µM] | -10.6%[57.1 µM]
CCOc1ccc(N=c2scc(-c3ccc(OC)cc3)n2CCO)cc1 | -21.3% | ? | 17.6% | 2.82µM* | ?
CC(/C=C/c1ccco1)=N/NC(=O)c1ccc(C)nc1 | 9.3% | -15.7% | 6.5% | -20.3% | -23.5%
CCCCNCCOCCOc1ccc(F)cc1 | ? | 79.4µM* | -5.4% | 11.2µM* | 5.01µM*
CS(=O)(=O)NCCSCc1c(Cl)cccc1Cl | 16.2% | 12.6% | -0.9% | -6.2% | 3.3%
CC(=O)c1ccc(NC(=S)NC(=O)/C=C/c2ccco2)cc1 | -0.7% | ? | -0.4% | 44.7µM* | ?
CCC(=O)Nc1nc2ccccc2n1CCN(CC)CC | -5.9% | ? | 9.2% | 20µM* | 8.91µM*
Cc1ccc(C2=NS(=O)(=O)N(C)C(C(=O)Nc3ccc(F)cc3F)=C2)cc1 | -16.6% | -11.8% | -3.6% | 70.8µM* | ?
CCOc1ccc(N2C(=O)CC(Sc3nc(CC(C)C)ccc3C#N)C2=O)cc1 (stereo unspecified) | 62.4% | 13.4% | -13.6% | ? | -25.1%
O=c1c(-c2ccc(O)cc2O)coc2cc(O)cc(O)c12 | 32.0% | -21.2% | 15.1% | 0.3%[12.7 µM] | -11.6%
COc1cccc(/C=N/NC(=O)Cn2cnc3c2c(=O)n(C)c(=O)n3C)c1 | 0.7% | 1.0% | -7.3% | . | 56.2µM*
O=C(Nc1ccc(N2CCC(N3CCCCC3)CC2)c(C(=O)O)c1)c1ccccc1 | -7.7% | ? | 2.2% | -10.8%[59 µM] | -30.7%
O=C(COC(=O)/C=C/c1ccc(F)cc1)Nc1ccc(S(=O)(=O)N2CCOCC2)cc1 | 13.4% | . | 1.3% | . | -21.8%
C/C(CC(=O)Nc1ccc(N(C)C)cc1)=N\NC(=O)Cc1csc(N)n1 | -8.3% | ? | 37.2% | 44.7µM* | ?
CC1CCC/C(=C\Nc2ccc(C(=O)O)c(O)c2)C1=O (stereo unspecified) | 21.6% | -13.2% | 29.6% | 44.7µM* | -24.5%
COc1cccc(C2C(C#N)=C(N)Oc3cc(C)n(Cc4ccccn4)c(=O)c32)c1OC (stereo unspecified) | 24.1% | 5.9% | 21.6% | -6.0%[2.33 µM] | -4.7%
O=C(/C=C/c1cccnc1)c1cccc(O)c1 | 66.8% | -23.9% | 3.9% | 35.5µM* | ?
CCOC(=O)CSc1nnc(NC(=O)CN2CCCCC2)s1 | 22.7% | -4.0% | 34.3% | 4.6%[12.7 µM] | 50.1µM*
CCOC(=O)N1CCN(C(=O)CN(c2cccc(C(F)(F)F)c2)S(=O)(=O)c2ccccc2)CC1 | 7.6% | -9.3% | 0.9% | -13.0%[59 µM] | -7.0%
SMILES | HP1b chromo inh | BAZ2B block | GLS inhibitor | G9a inh | JMJD2A Tudor inh
O=C(CCCl)Nc1cccc2cccnc12 | 68.5% | . | . | . | 79.4µM*
CN1c2ccsc2/C(=N/Nc2ccc(F)cc2)CS1(=O)=O | ? | ? | ? | 14.1µM* | 25.1µM*
CCc1ccc(N2C(=O)CC(c3ccc(F)cc3)C3=C2COC3=O)cc1 (stereo unspecified) | . | -2.8% | . | 1.7% | .
CC1CCCCC12NC(=O)N(CC(=O)N1CCN(S(=O)(=O)c3cccs3)CC1)C2=O (stereo unspecified) | 24.1% | 6.7% | -3.8% | ? | -4.1%
Cc1cc(O)c(NC(=O)c2ccco2)cc1C | 33.8% | 40.3% | 98.4% | 8.91µM* | 3.4%
COc1ccc(-c2cc(C(=O)OCC(=O)N3CCCCC3)c3ccccc3n2)cc1OC | 112.8% | . | 0.0% | . | 20.8%

Screening data deposited in PubChem by National Center for Advancing Translational Sciences (NCATS).
